Records with an inconclusive call do not appear. Calls of active or inactive are those of the source. Unless noted, the call rests on the fitted dose curve; in most records, active means well fitted curve in the direction sought with a large enough effect in the repeat runs; inconclusive means weak or mixed curves; inactive means no such curve, though single readings can be large; an effect the other way counts as inactive or inconclusive.
Assays:
[1] = qHTS assay to identify small molecule antagonists of the estrogen receptor alpha (ER-alpha) signaling pathway using the BG1 cell line in the presence of 0.1 nM 17-beta-estradiol - cell viability counter screen (AID 1259241); further: nearly all actives have a fitted effect of over 40% in size
Outline: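 Viability in VM7Luc4E2 cells after 22 hr compound exposure under 0.1 nM 17beta-estradiol stimulation, by CellTiter-Fluor.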

[2] = qHTS assay to identify small molecule antagonists of the androgen receptor (AR) signaling pathway using the MDA cell line in the presence of 0.5 nM R1881 - cell viability counter screen (AID 1259242); further: nearly all actives have a fitted effect of over 45% in size
Outline: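 MDA-kb2 cells (MMTV-luciferase, AR/GR responsive) were treated with compounds plus 0.5 nM R1881 (final) for 16 hr at 37C, 0% CO2. Viability was then read in the same wells as live-cell protease fluorescence (CellTiter-Fluor, 30 min).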

[3] = qHTS assay to identify small molecule HDAC inhibitors (AID 1259364); further: top concentration of the series differs between compounds; nearly all actives have a fitted effect of over 45% in size
Outline: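 Wild-type HCT-116 cells, plated overnight at 37 C, exposed to compounds 2 hr at 37 C; luminogenic HDAC-Glo substrate then added 30 min at room temperature. Luminescence reports relative endogenous class I/II HDAC activity.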

[4] = qHTS assay to identify small molecule HDAC inhibitors - cell viability counter screen (AID 1259365); further: series mostly up to about 92 µM; nearly all actives have a fitted effect of over 50% in size
Outline: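 Cytotoxicity was gauged in wild-type HCT-116 cells after a brief 2hr treatment with DMSO-dissolved compounds at 37C and 5% CO2, using CellTiter-Glo luminescence developed for 30min at room temperature.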

[5] = qHTS assay to identify small molecule agonists of the sonic hedgehog signaling (Shh) pathway - cell viability counter screen (AID 1259366); further: nearly all actives have a fitted effect of over 50% in size
Outline: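 Stable Gli1-Luc NIH/3T3 clone, 2,000 cells/well. Compound exposure 24hr at 37C. Read-out: CellTiter-Fluor fluorescence.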

[6] = qHTS assay to identify small molecule antagonists of the sonic hedgehog signaling (Shh) pathway - cell viability counter screen (AID 1259367); further: nearly all actives have a fitted effect of over 55% in size
Outline: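 NIH/3T3-derived Gli1-Luc reporter cells (2,000 per well) rested 4 hr at 37 C, then received DMSO compounds plus conditioned medium. After 23 hr of treatment, CellTiter-Fluor was added for 1 hr at 37C and fluorescence read.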

[7] = qHTS assay to identify small molecule agonists of the sonic hedgehog signaling (Shh) pathway (AID 1259368; calls by dose curve;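 further: NIH/3T3-derived 3T3Gli1-Luc cells carrying a stable Gli1-driven firefly luciferase reporter; series mostly up to about 92 µM; nearly all actives have a fitted effect of over 15% in size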)
Outline: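 NIH/3T3-derived 3T3Gli1-Luc cells with stably integrated Gli1-driven firefly luciferase, 2,000 cells/well, compounds added after 4 hr. Incubated 24 hr at 37C, 5% CO2; luminescence read after 30 min with luciferase reagent at room temperature.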

[8] = qHTS assay to identify small molecule agonists of the androgen receptor (AR) signaling pathway in the presence of an antagonist - cell viability counter screen (AID 1259379); further: nearly all actives have a fitted effect of over 25% in size; further: potency means the concentration at half of the fitted maximal effect
Outline: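 MDA-kb2 cells (MMTV-luciferase, AR/GR), 3,000/well, 5 h attachment, then 3.0 µM nilutamide (final) and compounds at 15 concentrations. Viability by CellTiter-Fluor fluorescence after 16 h at 37 °C, 0% CO2, in the reporter wells.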

[9] = qHTS assay to identify small molecule agonists of the estrogen receptor beta (ER-beta) signaling pathway - cell viability counter screen (AID 1259380); further: nearly all actives have a fitted effect of over 30% in size; further: potency means the concentration at half of the fitted maximal effect
Outline: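 ER-beta-UAS-bla HEK293T cells in medium with 2% charcoal-stripped FBS, pre-incubated 6 hr, then treated 16 hr at 37C. Cytotoxicity read in the same wells by CellTiter-Glo luminescence after 30 min at room temperature.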

[10] = qHTS assay to identify small molecule antagonists of the estrogen receptor beta (ER-beta) signaling pathway - cell viability counter screen (AID 1259382); further: series mostly up to about 92 µM; nearly all actives have a fitted effect of over 55% in size
Outline: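 ER-beta-UAS-bla HEK293T cells in 2% charcoal-stripped FBS medium, treated with compound plus 1 nM 17-beta-estradiol for 16 h at 37C. Viability read by CellTiter-Glo luminescence after 30 min at room temperature in the same wells.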

[11] = qHTS assay to identify small molecule agonists or antagonists of the thyroid stimulating hormone receptor (TSHR) signaling pathway - wild type cell line counter screen (AID 1259384; calls by dose curve)
Outline: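 Wild-type HEK293 cells were plated 18 h at 37 C/5% CO2, pin-dosed with compound plus Ro20-1724 medium, held 30 min at room temperature, then given cAMP-d2 and anti-cAMP-cryptate; fluorescence was read after 1 h. Fifteen concentrations, triplicate.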

[12] = target: Thyrotropin receptor (Homo sapiens) (UniProt P16473); assay: qHTS assay to identify small molecule antagonists of the thyroid stimulating hormone receptor (TSHR) signaling pathway (AID 1259385; calls by dose curve; further: nearly all actives have a fitted effect of over 20% in size)
Outline: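 TSHR-HEK293 cells were plated and held 18 h at 37C/5% CO2, then given compound plus Ro20-1724 and stimulated with TSH at 1.5 ng/mL final. After 30 min at room temperature, cAMP was detected with cAMP-d2/anti-cAMP-cryptate (1 h) by fluorescence.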

[13] = target: Estrogen receptor beta (Homo sapiens) (UniProt Q92731); assay: qHTS assay to identify small molecule agonists of the estrogen receptor beta (ER-beta) signaling pathway (AID 1259377; active means well fitted activation curve with a large enough effect in the signal ratio in the repeat runs, not every such curve was filed as active; the % refers to the signal ratio)
Outline: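 Measured by fluorescence intensity from a B/G FRET beta-lactamase substrate (2 h, room temperature) in ER-beta-UAS-bla HEK293T cells treated with DMSO-dissolved compounds for 16 hr at 37C and 5% CO2.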

[14] = target: Estrogen receptor beta (Homo sapiens) (UniProt Q92731); assay: qHTS assay to identify small molecule antagonists of the estrogen receptor beta (ER-beta) signaling pathway (AID 1259378; active means well fitted inhibition curve with a large enough effect in the signal ratio in the repeat runs, not every such curve was filed as active; the % refers to the signal ratio; further: potency means the concentration at half of the fitted maximal effect)
Outline: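 ER-beta-UAS-bla HEK293T (GripTite) cells in 2% charcoal-stripped FBS medium were preincubated 6 hr at 37C, dosed with compound, then stimulated with 1 nM E2 (final) for 16 hr; beta-lactamase reporter read by B/G FRET fluorescence after 2 hr substrate loading.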

[15] = target: Androgen receptor (Homo sapiens) (UniProt P10275); assay: qHTS assay to identify small molecule antagonists of the androgen receptor (AR) signaling pathway using the MDA cell line in the presence of 0.5 nM R1881 (AID 1259243); further: nearly all actives have a fitted effect of over 50% in size; further: potency means the concentration at half of the fitted maximal effect
Outline: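 MDA-kb2 cells (MMTV-luciferase, responsive to AR and GR) at 3,000/well, rested 5 h at 37C, 0% CO2, then given compounds plus 0.5 nM R1881 (final) for 16 hr. Luciferase read with ONE-Glo after 30 min at room temperature.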

[16] = target: Estrogen receptor (Homo sapiens) (UniProt P03372); assay: qHTS assay to identify small molecule antagonists of the estrogen receptor alpha (ER-alpha) signaling pathway using the BG1 cell line in the presence of 0.1 nM 17-beta-estradiol (AID 1259244); further: nearly all actives have a fitted effect of over 50% in size
Outline: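 VM7Luc4E2 cells (endogenous full-length ER-alpha, 4×ERE-luciferase), kept 5 days in phenol red-free, charcoal-stripped FBS medium; 4,000 cells/well. Compounds added with 0.1 nM (final) 17beta-estradiol, 22 hr at 37C; luminescence read with ONE-Glo after 30 min.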

[17] = target: Androgen receptor (Homo sapiens) (UniProt P10275); assay: qHTS assay to identify small molecule agonists of the androgen receptor (AR) signaling pathway in the presence of an antagonist (AID 1259381; calls by dose curve; further: nearly all actives have a fitted effect of over 15% in size)
Outline: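 MDA-kb2 cells carrying MMTV-luciferase (AR/GR responsive), 3,000 cells/well, co-treated with 3.0 uM nilutamide final. Compounds at 15 concentrations, 16 hr at 37C without CO2. Luciferase luminescence read after 30 min with ONE-Glo.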

[18] = qHTS assay to identify small molecule phospholipidosis (PLD) inducers (AID 1259344; active means well fitted curve in the direction sought with a large enough effect; an effect the other way counts as inactive or inconclusive)
Outline: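 HepG2 cells on collagen I, attached 4 h at 37 C, were co-treated with compound and LipidTOX Red dye for 24 h at 37 C, then fixed with paraformaldehyde plus Hoechst 33342 and imaged by high-content microscopy for phospholipid accumulation.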

[19] = target: Estrogen receptor (Homo sapiens) (UniProt P03372); assay: qHTS assay to identify small molecule agonists of the estrogen receptor alpha (ER-alpha) signaling pathway in the presence of an antagonist (AID 1259383; calls by dose curve; further: nearly all actives have a fitted effect of over 15% in size; further: potency means the concentration at half of the fitted maximal effect; on activation: top concentration of the series differs between compounds)
Outline: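 VM7Luc4E2 cells express endogenous full-length ER-alpha with an ERE-luciferase reporter and were hormone-deprived for 5 days. Compounds at 15 concentrations were added with 10.0nM ICI-182,780 for 22hr at 37C. Luminescence was read with ONE-Glo.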

[20] = qHTS assay to identify small molecule antagonists of the sonic hedgehog signaling (Shh) pathway (AID 1259369; calls by dose curve; further: nearly all actives have a fitted effect of over 45% in size)
Outline: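 NIH/3T3-derived Gli1-Luc reporter cells plated 4 h, dosed with compound, then stimulated with conditioned medium for 24 h at 37 C. Firefly luciferase luminescence read after 30 min with detection reagent at room temperature.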

Measured: Potency

Sequence of Thyrotropin receptor (Homo sapiens) (P16473 whole entry, looked up): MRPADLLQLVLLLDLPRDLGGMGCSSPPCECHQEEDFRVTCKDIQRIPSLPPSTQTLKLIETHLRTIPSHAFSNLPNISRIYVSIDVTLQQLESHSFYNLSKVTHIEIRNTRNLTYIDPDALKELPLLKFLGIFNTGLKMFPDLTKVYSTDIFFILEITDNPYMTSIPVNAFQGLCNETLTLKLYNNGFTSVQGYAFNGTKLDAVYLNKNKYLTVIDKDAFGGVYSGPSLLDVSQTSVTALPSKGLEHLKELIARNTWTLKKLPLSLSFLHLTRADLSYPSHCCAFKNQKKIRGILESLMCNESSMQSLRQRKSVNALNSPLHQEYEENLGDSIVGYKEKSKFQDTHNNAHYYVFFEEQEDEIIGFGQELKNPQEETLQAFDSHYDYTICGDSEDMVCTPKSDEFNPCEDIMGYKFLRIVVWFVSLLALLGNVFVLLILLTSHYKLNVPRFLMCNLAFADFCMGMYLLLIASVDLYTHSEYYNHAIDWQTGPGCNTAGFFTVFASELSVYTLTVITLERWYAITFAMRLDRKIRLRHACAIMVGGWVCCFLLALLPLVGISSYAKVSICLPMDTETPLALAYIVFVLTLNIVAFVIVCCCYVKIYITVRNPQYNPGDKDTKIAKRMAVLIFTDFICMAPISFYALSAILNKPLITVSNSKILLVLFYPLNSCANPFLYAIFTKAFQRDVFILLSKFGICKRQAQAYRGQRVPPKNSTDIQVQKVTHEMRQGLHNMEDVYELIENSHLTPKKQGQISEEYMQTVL
Sequence of Estrogen receptor beta (Homo sapiens) (Q92731 whole entry, looked up): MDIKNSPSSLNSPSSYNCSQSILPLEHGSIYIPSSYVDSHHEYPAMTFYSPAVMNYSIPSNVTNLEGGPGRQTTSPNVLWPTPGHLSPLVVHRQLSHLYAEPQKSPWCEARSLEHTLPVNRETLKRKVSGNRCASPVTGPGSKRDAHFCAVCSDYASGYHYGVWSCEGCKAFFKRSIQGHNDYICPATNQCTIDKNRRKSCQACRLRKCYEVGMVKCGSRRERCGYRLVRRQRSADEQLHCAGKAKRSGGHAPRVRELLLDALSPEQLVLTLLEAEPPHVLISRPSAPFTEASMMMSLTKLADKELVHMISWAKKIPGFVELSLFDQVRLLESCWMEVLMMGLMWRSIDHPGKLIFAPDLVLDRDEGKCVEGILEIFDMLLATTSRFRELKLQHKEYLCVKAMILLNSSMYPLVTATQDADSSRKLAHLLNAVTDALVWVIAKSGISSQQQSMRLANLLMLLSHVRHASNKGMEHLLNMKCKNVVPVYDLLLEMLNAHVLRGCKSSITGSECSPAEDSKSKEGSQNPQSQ
Sequence of Androgen receptor (Homo sapiens) (P10275 whole entry, looked up): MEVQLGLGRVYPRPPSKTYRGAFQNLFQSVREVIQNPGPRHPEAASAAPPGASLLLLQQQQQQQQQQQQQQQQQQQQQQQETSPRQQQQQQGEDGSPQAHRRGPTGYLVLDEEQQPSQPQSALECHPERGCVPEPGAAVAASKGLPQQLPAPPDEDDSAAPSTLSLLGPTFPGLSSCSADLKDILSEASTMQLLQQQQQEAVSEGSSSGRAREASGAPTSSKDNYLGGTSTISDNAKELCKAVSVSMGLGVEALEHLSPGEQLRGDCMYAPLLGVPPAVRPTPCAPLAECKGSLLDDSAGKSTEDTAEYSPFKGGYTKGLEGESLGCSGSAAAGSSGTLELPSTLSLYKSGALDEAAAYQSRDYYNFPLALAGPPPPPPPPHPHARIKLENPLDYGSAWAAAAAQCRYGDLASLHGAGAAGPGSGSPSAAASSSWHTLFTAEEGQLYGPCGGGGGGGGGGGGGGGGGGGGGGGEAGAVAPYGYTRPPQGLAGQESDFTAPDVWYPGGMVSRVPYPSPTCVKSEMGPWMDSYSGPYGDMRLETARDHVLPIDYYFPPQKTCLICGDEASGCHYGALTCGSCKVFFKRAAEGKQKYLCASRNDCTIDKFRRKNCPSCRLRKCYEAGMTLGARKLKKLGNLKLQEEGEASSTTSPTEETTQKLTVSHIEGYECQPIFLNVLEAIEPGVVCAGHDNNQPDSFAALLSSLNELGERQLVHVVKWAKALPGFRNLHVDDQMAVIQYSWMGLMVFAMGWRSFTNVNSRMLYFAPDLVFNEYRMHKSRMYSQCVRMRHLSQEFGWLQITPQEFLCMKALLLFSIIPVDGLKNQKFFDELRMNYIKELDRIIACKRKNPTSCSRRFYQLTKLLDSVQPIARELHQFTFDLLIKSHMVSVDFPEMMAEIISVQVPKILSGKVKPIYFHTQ
Sequence of Estrogen receptor (Homo sapiens) (P03372 whole entry, looked up): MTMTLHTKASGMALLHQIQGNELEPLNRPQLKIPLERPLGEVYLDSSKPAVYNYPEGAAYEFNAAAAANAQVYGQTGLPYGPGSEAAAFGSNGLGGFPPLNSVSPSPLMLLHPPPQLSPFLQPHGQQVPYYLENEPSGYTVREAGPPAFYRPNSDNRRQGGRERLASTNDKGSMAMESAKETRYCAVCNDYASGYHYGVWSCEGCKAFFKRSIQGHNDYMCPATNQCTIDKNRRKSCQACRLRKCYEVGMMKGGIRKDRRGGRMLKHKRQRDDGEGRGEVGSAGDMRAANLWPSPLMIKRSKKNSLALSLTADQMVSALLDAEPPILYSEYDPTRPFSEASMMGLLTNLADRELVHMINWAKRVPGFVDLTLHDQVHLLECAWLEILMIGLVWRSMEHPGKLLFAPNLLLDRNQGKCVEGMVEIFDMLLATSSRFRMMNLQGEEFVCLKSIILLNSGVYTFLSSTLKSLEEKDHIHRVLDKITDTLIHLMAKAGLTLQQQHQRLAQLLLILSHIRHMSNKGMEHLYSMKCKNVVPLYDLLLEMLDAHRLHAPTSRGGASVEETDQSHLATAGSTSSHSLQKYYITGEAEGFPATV

ClCC(Cl)Cl
not listed: [13] | [14] | [15] | [16] | [17] | [18] | [19] | [20]
inactive: all other assays above

CCS(=O)(=O)CCSP(=O)(OC)OC
inactive: [1] | [2] | [3] | [4] | [6] | [7] | [8] | [9] | [10] | [11] | [12]

O=C(Nc1ccccc1)N(Cc1ccc(Cl)cc1)C1CCCC1
active: [14] 24.3 µM | [8] 68.6 µM
inactive: [1] | [2] | [3] | [4] | [7] | [13] | [11] | [12]

Fc1cc(Br)ccc1CBr
not listed: [2] | [10] | [13] | [18] | [19] | [20]
inactive: all other assays above

COc1ccc2c(c1OC)CN1CCc3cc4c(cc3C1C2)OCO4 (centres undefined)
active: [15] 26.6 µM | [9] 9.44 µM
not listed: [2] | [13] | [14] | [16] | [20]
inactive: all other assays above

CCCSC(=O)N(CCC)CCC
inactive: [1] | [2] | [3] | [4] | [5] | [6] | [7] | [8] | [10] | [11] | [12]

CCN(CC)CCOC(=O)C(C)(c1ccccc1)c1ccccc1
not listed: [5] | [14] | [15] | [16] | [17] | [18] | [19]
inactive: all other assays above

C[C@H]1CCC[C@H](O)CCCCCc2cc(O)cc(O)c2C(=O)O1
active: [19] 0.0616 µM
inactive: [1] | [2] | [18] | [3] | [4] | [7] | [9] | [10] | [11] | [12]

CC(C)CC(N(C)C)C1(c2ccc(Cl)cc2)CCC1 (centres undefined)
not listed: [9] | [12] | [15] | [16] | [17] | [19]
inactive: all other assays above

CC(N)=S
inactive: [1] | [3] | [4] | [5] | [6] | [20] | [13] | [14] | [8] | [11] | [12]

c1cc2c(c(N3CCNCC3)c1)OCCO2
not listed: [1] | [13] | [20]
inactive: all other assays above

CCCCOC(=O)c1ccccc1N
inactive: [1] | [3] | [4] | [6] | [7] | [13] | [14] | [8] | [10]

COc1cc(OC)nc(Sc2cccc(Cl)c2C(=O)O)n1
inactive: [1] | [3] | [4] | [5] | [6] | [7] | [20] | [8] | [9] | [11] | [12]

CN/C(=N\[N+](=O)[O-])NCC1CCOC1 (centres undefined)
not listed: [2] | [15] | [16] | [17] | [18] | [19]
inactive: all other assays above

CC(=O)[C@H]1CC[C@H]2[C@@H]3CC[C@H]4C[C@H](O)CC[C@]4(C)[C@H]3C(=O)C[C@]12C
not listed: [2] | [9] | [11] | [12] | [13] | [15] | [17]
inactive: all other assays above

CC(=O)Nc1cc([As](=O)(O)O)ccc1O
not listed: [2] | [9] | [15] | [17]
inactive: all other assays above

O=P(O)(Oc1ccccc1)Oc1ccccc1
not listed: [2] | [10] | [15] | [17] | [18] | [20]
inactive: all other assays above

NC1=NC(=O)C(c2ccccc2)O1 (centres undefined)
not listed: [2] | [5] | [15] | [16] | [17] | [19]
inactive: all other assays above

CN(N=O)C(N)=O
not listed: [2] | [11] | [12] | [15] | [16] | [17] | [18] | [19]
inactive: all other assays above

O=[N+]([O-])c1cc(Cl)c(Cl)c(Cl)c1
active: [8] 54 µM
not listed: [2] | [5] | [9] | [13] | [15] | [17] | [18] | [20]
inactive: all other assays above

Reference: PubChem BioAssay (Tox21)
